Results: the supplement of paper PMC12282887
± gives the standard deviation of the averaged measurements.

Columns and labels:
Assay in all cases: promoter activity interaction Z-score (Lux/OD deviation from empty-vector control); higher = stronger promoter induction by the compound
[1] = tested on: E. coli BW25113 acrABp lux reporter
How it was run: (§1)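 Every compound was given at four 1:2 dilutions, in biological duplicates, to E. coli BW25113 carrying low-copy luxCDABE promoter reporters in wild-type or single-gene deletion backgrounds. Growth in 40 µl LB Lennox in 384-well plates at 37°C was followed by OD600 and luminescence readings every 30 min for 12 h, integrated over 0–8 h for wild type and 1–9 h for deletion strains, with wells below 10% of the median growth value excluded. Scores are Z-transformed residuals of growth-normalised luminescence fitted against a control.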

[2] = tested on: E. coli BW25113 micFp lux reporter
How it was run: as §1

[3] = tested on: E. coli BW25113 ompFp lux reporter
How it was run: as §1

[4] = tested on: E. coli BW25113 robp lux reporter
How it was run: as §1

[5] = tested on: E. coli BW25113 soxSp lux reporter
How it was run: as §1

[6] = tested on: E. coli BW25113 tolCp lux reporter
How it was run: as §1

[7] = tested on: E. coli BW25113 marRABp lux reporter
How it was run: as §1

[8] = 0.011 µg/ml, genetic background: wild type
[9] = 0.011 µg/ml, genetic background: ΔmarA
[10] = 0.011 µg/ml, genetic background: Δrob
[11] = 0.011 µg/ml, genetic background: ΔsoxS
[12] = 0.022 µg/ml, genetic background: wild type
[13] = 0.022 µg/ml, genetic background: ΔmarA
[14] = 0.022 µg/ml, genetic background: Δrob
[15] = 0.022 µg/ml, genetic background: ΔsoxS
[16] = 0.044 µg/ml, genetic background: wild type
[17] = 0.044 µg/ml, genetic background: ΔsoxS
[18] = 0.12 µg/ml, genetic background: wild type
[19] = 0.12 µg/ml, genetic background: ΔmarA
[20] = 0.12 µg/ml, genetic background: Δrob
[21] = 0.12 µg/ml, genetic background: ΔsoxS
[22] = 0.23 µg/ml, genetic background: wild type
[23] = 0.23 µg/ml, genetic background: ΔmarA
[24] = 0.23 µg/ml, genetic background: Δrob
[25] = 0.23 µg/ml, genetic background: ΔsoxS
[26] = 0.47 µg/ml, genetic background: wild type
[27] = 0.47 µg/ml, genetic background: ΔmarA
[28] = 0.47 µg/ml, genetic background: Δrob
[29] = 0.47 µg/ml, genetic background: ΔsoxS
[30] = 0.94 µg/ml, genetic background: ΔmarA
[31] = 0.94 µg/ml, genetic background: Δrob
[32] = 0.94 µg/ml, genetic background: wild type

COc1c(N2C[C@@H]3CCCN[C@@H]3C2)c(F)cc2c(=O)c(C(=O)O)cn(C3CC3)c12 [Moxifloxacin]
promoter activity interaction Z-score [1, 8]: 0.0749 ± 0.025 | promoter activity interaction Z-score [1, 9]: -0.567 ± 0.78 | promoter activity interaction Z-score [1, 10]: 0.0419 ± 0.7 | promoter activity interaction Z-score [1, 11]: 0.247 ± 0.25 | promoter activity interaction Z-score [1, 12]: 0.793 ± 0.42 | promoter activity interaction Z-score [1, 13]: 1.07 ± 0.44 | promoter activity interaction Z-score [1, 14]: 0.898 ± 1.1 | promoter activity interaction Z-score [1, 15]: 0.353 ± 0.12 | promoter activity interaction Z-score [1, 16]: 3.94 | promoter activity interaction Z-score [1, 17]: 2.12 ± 1.1 | promoter activity interaction Z-score [2, 8]: -0.2 ± 0.019 | promoter activity interaction Z-score [2, 9]: 0.154 ± 0.019 | promoter activity interaction Z-score [2, 10]: 0.0249 ± 0.077 | promoter activity interaction Z-score [2, 11]: -0.0364 ± 0.073 | promoter activity interaction Z-score [2, 12]: -0.17 ± 0.072 | promoter activity interaction Z-score [2, 13]: 0.371 ± 0.036 | promoter activity interaction Z-score [2, 14]: 0.129 ± 0.04 | promoter activity interaction Z-score [2, 15]: 0.0515 ± 0.087 | promoter activity interaction Z-score [2, 16]: -0.648 ± 0.45 | promoter activity interaction Z-score [2, 17]: -0.721 ± 0.42 | promoter activity interaction Z-score [3, 8]: 0.138 ± 0.022 | promoter activity interaction Z-score [3, 9]: -0.0717 ± 0.18 | promoter activity interaction Z-score [3, 10]: 0.0886 ± 0.25 | promoter activity interaction Z-score [3, 11]: 0.123 ± 0.17 | promoter activity interaction Z-score [3, 12]: 0.271 ± 0.48 | promoter activity interaction Z-score [3, 13]: 0.695 ± 0.25 | promoter activity interaction Z-score [3, 14]: 0.555 ± 0.53 | promoter activity interaction Z-score [3, 15]: 0.184 ± 0.35 | promoter activity interaction Z-score [3, 16]: -0.0419 ± 2.9 | promoter activity interaction Z-score [4, 8]: 1.08 ± 0.33 | promoter activity interaction Z-score [4, 9]: 0.716 ± 0.13 | promoter activity interaction Z-score [4, 10]: 0.563 ± 0.16 | promoter activity interaction Z-score [4, 11]: 0.0805 ± 0.38 | promoter activity interaction Z-score [4, 12]: 0.311 ± 0.14 | promoter activity interaction Z-score [4, 13]: 0.295 ± 0.073 | promoter activity interaction Z-score [4, 14]: 0.251 ± 0.47 | promoter activity interaction Z-score [4, 15]: 0.687 ± 0.83 | promoter activity interaction Z-score [4, 16]: -1.23 ± 0.75 | promoter activity interaction Z-score [4, 17]: 1.18 ± 0.81 | promoter activity interaction Z-score [5, 8]: 0.023 ± 0.037 | promoter activity interaction Z-score [5, 9]: -0.096 ± 0.089 | promoter activity interaction Z-score [5, 10]: 0.0641 ± 0.18 | promoter activity interaction Z-score [5, 11]: 0.135 ± 0.027 | promoter activity interaction Z-score [5, 12]: 0.0383 ± 0.078 | promoter activity interaction Z-score [5, 13]: -0.0462 ± 0.065 | promoter activity interaction Z-score [5, 14]: -0.139 ± 0.043 | promoter activity interaction Z-score [5, 15]: 0.616 ± 0.023 | promoter activity interaction Z-score [5, 16]: 0.204 ± 0.017 | promoter activity interaction Z-score [5, 17]: 2.34 ± 1.4 | promoter activity interaction Z-score [6, 8]: 0.549 ± 0.068 | promoter activity interaction Z-score [6, 9]: -0.242 ± 0.2 | promoter activity interaction Z-score [6, 10]: -0.0406 ± 1.1 | promoter activity interaction Z-score [6, 11]: 0.127 ± 0.0073 | promoter activity interaction Z-score [6, 12]: -0.356 ± 0.14 | promoter activity interaction Z-score [6, 13]: -0.296 ± 0.43 | promoter activity interaction Z-score [6, 14]: -0.0729 ± 0.065 | promoter activity interaction Z-score [6, 15]: 1.75 ± 2.6 | promoter activity interaction Z-score [6, 16]: 0.111 ± 0.07 | promoter activity interaction Z-score [6, 17]: 0.782 ± 1.2

NC[C@H]1O[C@H](O[C@H]2[C@H](O)[C@@H](O[C@H]3O[C@H](CO)[C@@H](O)[C@H](N)[C@H]3O)[C@H](N)C[C@@H]2N)[C@H](N)C[C@@H]1O [Tobramycin]
promoter activity interaction Z-score [1, 18]: 0.275 ± 0.78 | promoter activity interaction Z-score [1, 19]: -0.0864 ± 0.66 | promoter activity interaction Z-score [1, 20]: -0.374 ± 0.06 | promoter activity interaction Z-score [1, 21]: -0.499 ± 0.77 | promoter activity interaction Z-score [1, 22]: 0.0585 ± 0.16 | promoter activity interaction Z-score [1, 23]: -1.02 ± 0.59 | promoter activity interaction Z-score [1, 24]: -0.281 ± 0.11 | promoter activity interaction Z-score [1, 25]: -0.243 ± 0.067 | promoter activity interaction Z-score [1, 26]: 0.268 ± 0.32 | promoter activity interaction Z-score [1, 27]: 0.0843 ± 0.8 | promoter activity interaction Z-score [1, 28]: 0.184 ± 0.22 | promoter activity interaction Z-score [1, 29]: -0.000211 ± 0.53 | promoter activity interaction Z-score [7, 18]: -0.211 ± 0.075 | promoter activity interaction Z-score [7, 19]: -0.0912 ± 0.16 | promoter activity interaction Z-score [7, 20]: -0.0729 ± 0.021 | promoter activity interaction Z-score [7, 21]: -0.3 ± 0.41 | promoter activity interaction Z-score [7, 22]: -0.379 ± 0.14 | promoter activity interaction Z-score [7, 23]: -0.269 ± 0.26 | promoter activity interaction Z-score [7, 24]: -0.264 ± 0.11 | promoter activity interaction Z-score [7, 25]: -0.0572 ± 0.44 | promoter activity interaction Z-score [7, 26]: 0.112 ± 0.2 | promoter activity interaction Z-score [7, 27]: 0.108 ± 0.0063 | promoter activity interaction Z-score [7, 28]: 0.123 ± 0.14 | promoter activity interaction Z-score [7, 29]: 0.021 ± 0.34 | promoter activity interaction Z-score [2, 18]: 0.116 ± 0.093 | promoter activity interaction Z-score [2, 19]: -0.103 ± 0.25 | promoter activity interaction Z-score [2, 20]: -0.119 ± 0.027 | promoter activity interaction Z-score [2, 21]: -0.254 ± 0.025 | promoter activity interaction Z-score [2, 22]: 0.0087 ± 0.2 | promoter activity interaction Z-score [2, 23]: -0.183 ± 0.0032 | promoter activity interaction Z-score [2, 24]: -0.106 ± 0.21 | promoter activity interaction Z-score [2, 25]: 0.447 ± 0.0099 | promoter activity interaction Z-score [2, 26]: 0.395 ± 0.47 | promoter activity interaction Z-score [2, 27]: -0.0629 ± 0.026 | promoter activity interaction Z-score [2, 28]: -0.0597 ± 0.061 | promoter activity interaction Z-score [2, 29]: -0.0982 ± 0.012 | promoter activity interaction Z-score [2, 30]: -0.362 | promoter activity interaction Z-score [2, 31]: -0.382 | promoter activity interaction Z-score [3, 18]: -0.387 ± 0.068 | promoter activity interaction Z-score [3, 19]: -0.3 ± 0.42 | promoter activity interaction Z-score [3, 20]: -0.413 ± 0.19 | promoter activity interaction Z-score [3, 21]: -0.487 ± 0.17 | promoter activity interaction Z-score [3, 22]: -0.622 ± 0.16 | promoter activity interaction Z-score [3, 23]: -0.759 ± 0.15 | promoter activity interaction Z-score [3, 24]: -0.556 ± 0.035 | promoter activity interaction Z-score [3, 25]: -0.0491 ± 0.17 | promoter activity interaction Z-score [3, 26]: -0.491 ± 0.36 | promoter activity interaction Z-score [3, 27]: -0.148 ± 0.12 | promoter activity interaction Z-score [3, 28]: -0.134 ± 0.25 | promoter activity interaction Z-score [3, 29]: -0.273 ± 0.14 | promoter activity interaction Z-score [4, 18]: 0.0204 ± 0.029 | promoter activity interaction Z-score [4, 19]: -0.389 ± 0.14 | promoter activity interaction Z-score [4, 20]: -0.392 ± 0.68 | promoter activity interaction Z-score [4, 21]: -0.688 ± 0.16 | promoter activity interaction Z-score [4, 22]: -0.193 ± 0.42 | promoter activity interaction Z-score [4, 23]: -0.587 ± 0.68 | promoter activity interaction Z-score [4, 24]: -0.421 ± 0.28 | promoter activity interaction Z-score [4, 25]: -0.277 ± 0.056 | promoter activity interaction Z-score [4, 26]: 0.112 ± 0.36 | promoter activity interaction Z-score [4, 27]: 0.0227 ± 0.29 | promoter activity interaction Z-score [4, 28]: -0.0785 ± 0.74 | promoter activity interaction Z-score [4, 29]: -0.163 ± 0.8 | promoter activity interaction Z-score [4, 30]: -0.438 | promoter activity interaction Z-score [5, 18]: -0.268 ± 0.23 | promoter activity interaction Z-score [5, 19]: -0.327 ± 0.091 | promoter activity interaction Z-score [5, 20]: -0.404 ± 0.1 | promoter activity interaction Z-score [5, 21]: -0.552 ± 0.76 | promoter activity interaction Z-score [5, 22]: -0.406 ± 0.046 | promoter activity interaction Z-score [5, 23]: -0.398 ± 0.089 | promoter activity interaction Z-score [5, 24]: -0.3823 ± 0.0022 | promoter activity interaction Z-score [5, 25]: -0.224 ± 0.31 | promoter activity interaction Z-score [5, 26]: -0.337 ± 0.16 | promoter activity interaction Z-score [5, 27]: -0.48 ± 0.096 | promoter activity interaction Z-score [5, 28]: -0.274 ± 0.22 | promoter activity interaction Z-score [5, 29]: -0.474 ± 0.4 | promoter activity interaction Z-score [5, 32]: -0.762 | promoter activity interaction Z-score [5, 31]: -0.904 | promoter activity interaction Z-score [6, 18]: -0.242 ± 0.84 | promoter activity interaction Z-score [6, 19]: -0.0707 ± 0.59 | promoter activity interaction Z-score [6, 20]: -0.601 ± 1.1 | promoter activity interaction Z-score [6, 21]: -1.14 ± 0.68 | promoter activity interaction Z-score [6, 22]: -0.456 ± 0.35 | promoter activity interaction Z-score [6, 23]: -1.13 ± 0.17 | promoter activity interaction Z-score [6, 24]: -0.0625 ± 1.8 | promoter activity interaction Z-score [6, 25]: 0.772 ± 0.56 | promoter activity interaction Z-score [6, 26]: -0.509 ± 0.71 | promoter activity interaction Z-score [6, 27]: -0.277 ± 0.22 | promoter activity interaction Z-score [6, 28]: 1.06 ± 1.1 | promoter activity interaction Z-score [6, 29]: 0.0909 ± 0.58 | promoter activity interaction Z-score [6, 32]: -0.901 ± 0.46 | promoter activity interaction Z-score [6, 30]: -0.459 | promoter activity interaction Z-score [6, 31]: -0.895 ± 0.19 | promoter activity interaction Z-score ([6]; 0.94 µg/ml, genetic background: ΔsoxS): -0.128 ± 1
